hERG WT inh = blocks the wildtype human KCNH2 potassium channel. Q12809. U2OS, BacMam KCNH2, thallium flux FluxOr; active compounds read low. activity change, % at 1.84 µM. hit rate 0.37% among 340,000. AID 720551;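 active = maximum activity change below -70%; inconclusive = maximum activity change between -70% and -50%; inactive = maximum activity change above -50%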; note: % is set by controls: 0 for no effect and ±100 for the full control effect
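U2OS cells transduced with wild-type KCNH2 virus are loaded with FluxOr dye for 45 min, and thallium flux is measured in kinetic reads before and after stimulation buffer. Rate constants are normalized to DMSO controls.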
KCNH2 3.1 inh = KCNH2 3.1 (human) potassium channel inhibition | U2OS KCNH2 3.1, thallium flux FluxOr; active compounds read low | activity change, % (tested at about 1.8 µM) | hit rate 0.95% among 340,000 | AID 720553;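 active = maximum activity change below -70%; inconclusive = maximum activity change from -70% to -50%; inactive = maximum activity change above -50%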;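 note: thallium influx rate constant from kinetic fluorescence after stimulation buffer; % is set by controls: 0 for no effect and ±100 for the full control effect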
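Virally transduced U2OS (3.1 isoform, 4 h infection in dark at RT) → overnight 37 C → FluxOr + Red40 in HBSS/HEPES, 45 min → stimulation buffer, 2 min kinetic read → rate constant vs DMSO controls.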
PLK1 PBD block = inhibitors of human PLK1 polo-box domain binding; P53350; Plk1 PBD binding of FITC phosphopeptide, fluorescence polarization; Potency, µM, inactives show max response, negative = inhibition, actives largely listed as inhibitors; hit rate 2.8% among 360,000; AID 720504; note: potency is the fitted concentration of half-maximal effect; series mostly up to about 57 µM; % is set by controls: 0 for no effect and ±100 for the full control effect; nearly all actives have a fitted effect of over 65% in size
CBFb RUNX1 block = CBF-beta/RUNX1 interaction disruption; AID 1477; AlphaScreen CBFb-His/RUNX1-biotin binding, biochemical; 230,000 tested, under 10 active; Potency, µM (top dose mostly 59.8 µM), for inactives: top-dose activity, negative = inhibition, most hits filed as inhibitors; Q01196+Q13951; note: % of control where 0% means no effect
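Interaction loss through any mechanism counts as activity. Pre-formed complex of His-CBF-beta and biotin-RUNX1 (30 nM apiece) is incubated with compound 15 min, then with 50 ng nickel and 50 ng streptavidin beads for 90 min before AlphaScreen detection.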
VDR inhibitor = inhibitors of human vitamin D receptor; P11473; VDR-SRC2-3 peptide fluorescence polarization, 2 h; Potency, µM, for inactives: max response, negative = inhibition, actives largely listed as inhibitors; hit rate 0.93% among 400,000; note: potency is the fitted concentration of half-maximal effect; % is set by controls: 0 for no effect and ±100 for the full control effect
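FP read-out; VDR + SRC2-3 coactivator peptide; 23 nl compound by pintool; 2 h RT incubation; reagents held at 4 deg C, protected from light.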
MBNL1 CUG block = inhibitors of human MBNL1 binding to CUG repeat RNA; TR-FRET MBNL1-His/biotin-(CUG)12 binding, 665/545 ratio; Potency, µM (top dose mostly 57.5 µM), inactives show at the top dose activity change, negative = inhibition, usual class: inhibitors; hit rate 0.036% among 280,000; active = well fitted inhibition curve with a large enough effect in the signal ratio, with a control signal flat, not every such curve was filed as active; inconclusive = small, poorly fitted or top-dose-only effect, or effect the other way, or a change in a side signal; inactive = no such curve, though single readings can be large or run the other way; the % refers to the signal ratio; note: potency is the fitted concentration of half-maximal effect; % is set by controls: 0 for no effect and ±100 for the full control effect
Target sequence (Q9NR56 whole entry, looked up): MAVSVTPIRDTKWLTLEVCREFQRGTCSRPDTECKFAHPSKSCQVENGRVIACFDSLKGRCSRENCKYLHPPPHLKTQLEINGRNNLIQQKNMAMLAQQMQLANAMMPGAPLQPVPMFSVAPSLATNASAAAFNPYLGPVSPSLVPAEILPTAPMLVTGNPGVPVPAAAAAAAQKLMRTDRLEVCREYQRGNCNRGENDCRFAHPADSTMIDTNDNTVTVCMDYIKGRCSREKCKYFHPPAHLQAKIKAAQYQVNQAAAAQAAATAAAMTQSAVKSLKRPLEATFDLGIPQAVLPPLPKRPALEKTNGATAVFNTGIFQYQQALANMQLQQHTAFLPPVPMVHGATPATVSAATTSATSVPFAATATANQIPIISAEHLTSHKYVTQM
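Compounds (final 92 nM to 58 uM) are added to His-tagged MBNL1 and biotin-(CUG)12, then terbium anti-His antibody and streptavidin-XL665 (5 nM final). After 60 min at room temperature, the 665/545 nm ratio is read.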
* marks the source's active call; other numbers are inactive results; ? = inconclusive; . = no result shown; ! = not active in a repeat; [ ] = dose if it differs, or a comment. The list is not random: actives were taken first. Their share in the collection is about 3.8%. Unless noted, calls come from the whole dose curve; as a rule, active = well fitted curve in the direction sought with a large enough effect; inconclusive = small, poorly fitted or top-dose-only effect, or another doubt; inactive = no such curve, though single readings can be large; an effect the other way counts as inactive or inconclusive.

SMILES | hERG WT inh | KCNH2 3.1 inh | PLK1 PBD block | CBFb RUNX1 block | VDR inhibitor | MBNL1 CUG block
O=C1C(=O)c2ncccc2-c2cccnc21 | . | . | . | . | 1.3µM* | .
Cc1ccc2nc(N(CCCN(C)C)C(=O)CN3C(=O)c4ccccc4C3=O)sc2c1 | 34 | -87* | 5% | 2% | 6% | -1%
CCCCc1nnc(NC(=O)CN2C(=O)c3ccccc3C2=O)s1 | 1 | -1 | -5% | 7% | -15% | -5%
COc1cccc(N2C(=O)CSC23C(=O)N(CC(=O)Nc2cc(C)ccc2C)c2ccccc23)c1 (stereo unspecified) | . | . | . | . | 6% | .
COc1ccc(C(=O)CCC(=O)Nc2cccc(C(C)=O)c2)cc1 | . | . | . | . | 7% | .
CCOC(=O)C(Cc1ccccc1)NC(=O)CCc1c(C)nc2nc(C)nn2c1C (stereo unspecified) | -15 | 0 | 27µM* | 2% | ? | 4%
COCCCNC(=O)CN1C(=O)c2c(c3ccccc3n2C)C1c1ccc(OC)cc1 (stereo unspecified) | . | . | . | . | 8% | .
CC(C)Sc1ccc(C(=O)Nc2ccc(F)cc2F)cn1 | 2 | 15 | 19µM* | -27% | -4% | -4%
COC(=O)C(Nc1ccccc1Cl)(c1cc(C)c(O)c(C)c1)C(F)(F)F (stereo unspecified) | -7 | 25 | 0% | 6% | 6% | -4%
COC(=O)C1=C(C)NC(c2c(O)ccc3ccccc23)C(C(=O)OC)=C1C (stereo unspecified) | 8 | -85* | 5% | -4% | 2% | 8%[11.5 µM]
O=C(CCNC(=O)c1ccccc1)Nc1cccnc1 | 16 | 15 | 27µM* | 2% | -11% | 5%
NS(=O)(=O)c1ccc(NS(=O)(=O)c2ccc(C3CNC(=O)C3)cc2)cc1 (stereo unspecified) | 3 | 7 | 30µM* | . | ? | 2%
CC1(C(=O)NS(=O)(=O)c2ccc3ccccc3c2)CCN1C(=O)Cc1ccc(-c2ccccc2)cc1 (stereo unspecified) | . | . | 42µM* | . | . | .
COCCn1ccc2c(OCC(=O)Nc3cccc(OC)c3)cccc2c1=O | . | . | . | . | -7% | .
Cc1onc(-c2ccccc2Cl)c1C(=O)N1CC(C)OC(C)C1 (stereo unspecified) | 4 | -6 | 30µM* | 14% | ? | 7%
CC(=O)n1c2ccccc2c2nc(NC(C)C)sc21 | -10 | -11 | 27µM* | -11% | ? | 21%
O=[N+]([O-])c1cc(Cl)cc(/C=N\Nc2ccccn2)c1O | 2 | -4 | 3.4µM* | -15% | ? | -3%
CCOC(=O)CS(=O)(=O)c1nc(-c2ccc(F)cc2)cc(C(F)(F)F)n1 | -5 | 4 | 5.3µM* | 19% | ? | -7%
Cc1cccc(N2CCN(C(=O)CN3C(=O)CSc4c3c(C)nn4-c3ccccc3)CC2)c1C | . | . | . | . | 14% | .
Cc1ccccc1OCCn1cc(/C=C(\C#N)C(=O)NCc2ccco2)c2ccccc21 | -15 | -77* | -2% | -4% | 3% | -6%
O=C(NCCCn1ccnc1)/C(=C\c1cccs1)NC(=O)c1ccccc1 | 6 | -45 | -14% | 4% | -6% | 12%
O=C1CCC/C1=C/Nc1cccc(F)c1 | 8 | -4 | 19µM* | 14% | ? | 15%
Cn1c(=O)[nH]c(=O)c2c1nc(SCC(=O)O)n2CCCc1ccccc1 | 1 | 24 | -29% | . | -9% | -14%
CCSC1=C(C#N)C(c2ccccc2OC)CC(=O)N1 (stereo unspecified) | 0 | 2 | -14% | -3% | -2% | 1%
Cc1sc(NC(=O)C2CCCCC2C(=O)O)c(C(N)=O)c1-c1ccccc1 (stereo unspecified) | 1 | 2 | ? | 2% | -20% | -1%
SMILES | hERG WT inh | KCNH2 3.1 inh | PLK1 PBD block | CBFb RUNX1 block | VDR inhibitor | MBNL1 CUG block
CC1CCC(NC(=O)CCS(=O)(=O)c2ccc3c(c2)NC(=O)CO3)CC1 (stereo unspecified) | 6 | -14 | 17µM* | . | ? | -1%
CCOc1ccccc1NC1=C(Cl)C(=O)N(c2ccc(OC)cc2)C1=O | -22 | 2 | -18% | -1% | ? | 23%
CCOC(=O)c1c(NC(=S)NCC2CCCO2)sc(C)c1C (stereo unspecified) | -5 | 15 | 12µM* | -3% | 89µM* | 29%
COc1ccc(OC)c(NC(=O)c2cccc3c2C(=O)N(C2CCCCC2)C3)c1 | 1 | 0 | 7% | . | 22µM*! | -2%
Cc1cc(C(=O)Nc2cccc(/C=C/C(=O)O)c2)c(C)o1 | 3 | 21 | -4% | -2% | -2% | 7%
CC(=O)Nc1ccc(S(=O)(=O)N2CCC(C(=O)NCCc3c[nH]c4ccccc34)CC2)cc1 | -10 | -133* | 3% | . | 18% | -4%
O=c1c2c3c(sc2nc2n1CCCCC2)CCCCC3 | . | . | . | 9% | . | ?
Cc1ccc(-c2ccccc2NC(=O)CCl)o1 | 0 | -3 | -9% | -2% | -7% | 10%
Cc1cccc(CCNC(=O)c2ccc3c(c2)nc2n3CCOC2)c1 | . | . | . | . | -2% | .
CN(C)CCN=Cc1c(O)n(Cc2ccccc2)c(=O)c2ccccc12 | -6 | -5 | -3% | 12% | -12% | 8%
COc1cccc(-c2sc3ccccc3c2-c2ccc(OCCN3CCCCC3)cc2)c1 | 6 | -76* | 0% | . | -5% | .
Cc1c(/C=C(\C#N)C(=O)Nc2cccc(Cl)c2)c2ccccc2n1Cc1ccccc1 | . | . | . | . | -16% | .
N#C/C(=C\c1c(Cl)cccc1Cl)c1nc2ccccc2o1 | -6 | -6 | 0.42µM* | -9% | -28% | 5%
COc1ccc(C(=O)N2CCN(c3ccccc3OC)CC2)cc1 | 5 | -10 | -12% | 2% | -8% | 5%
COc1ccc(CNC(=O)C2CCN(C(=O)[C@@H]3Cc4ccccc4CN3)CC2)cc1 | 13 | ? | 6µM* | . | ? | -5%
O=C(NCCCl)c1ccc(OCc2ccccc2)cc1Cl | -3 | -113* | 5% | 22% | -12% | -2%
COC(=O)c1c(SCC(=O)Nc2ccccc2OC)[nH]c2ccccc2c1=O | . | . | . | . | 13% | .
NNc1ccc([N+](=O)[O-])c2[nH][nH]c(=O)c12 | -6 | 1 | 24µM* | . | . | .
CCOc1ccc(CN2CCN(C/C=C/c3ccc(OC)cc3)CC2CCO)cc1 (stereo unspecified) | -15 | -88* | -1% | 4% | -15% | 4%
Cc1cccc2sc(NNC(=O)c3cc(=O)c4ccccc4o3)nc12 | 4 | -4 | ? | ? | ? | 6%

Screening data as filed in PubChem BioAssay.
